Hits are enriched below; roughly 2% of the tested compounds scored in any of these assays.
CR mimetic SO: reduction of superoxide in aged yeast, primary screen, HTS; superoxide response (% of plate mean), % at 10 µM; 0.18% of 330,000 active; S. cerevisiae aged cells, superoxide DHE fluorescence; active compounds read low;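 active means superoxide response under a set limit, about three screen SD below normal, cut at about 65% in these data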;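 further: yeast aged for seven days with compound at 30 °C before DHE staining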
SKKanGAS inh: S. pyogenes SKKanGAS growth inhibitors in kanamycin, primary screen, streptokinase expression inhibitor project, SKKanGAS strain, BacTiter-Glo luminescence | 1.3% of 300,000 active | AID 1662, 2009 | inhibition, % at 7.5 µM | 6 h;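 active means mean replicate score, as percent of positive control median, at least 50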;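 further: strain carries kanamycin resistance gene driven by streptokinase promoter and grows in 40 µg/ml kanamycin; loss of luminescence reflects streptokinase promoter inhibition or plain growth inhibition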
PolyA inhibitor: polyadenylation inhibitors in yeast reporter cells, primary screen, luminescence, S. cerevisiae; S. cerevisiae SKY197-pL101 polyadenylation reporter, beta-gal luminescence; efflux-impaired pdr1/pdr3 knockout yeast; score 100 = 6 SD above DMSO; activity score, % at 12 µM; 0.02% of 300,000 active; AID 1875, 2009;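 active means lowest replicate activity score at least 50, where 100 means six control SD above control mean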;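 further: yeast exposed to compound for 9 h at 30 °C; higher score means more reporter readthrough which indicates perturbed polyadenylation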
Platelet DG rel: inhibitors of platelet dense granule secretion, primary screen, cell-based, MLPCN, human platelets. 0.22% of 300,000 active. AID 1663, 2009. human platelet-rich plasma, SFLLRN dense granule ATP release, luminescence. inhibition, %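 (compounds screened at 7.5 µM in platelet-rich plasma)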;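 active means mean replicate score, as percent of positive control, at or above 50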
Calb FLC: C. albicans growth inhibition with fluconazole, primary screen, CaCi-2 strain, Alamar Blue fluorescence; AID 1979, 2009; growth inhibition, % (test concentration not listed); 0.57% of 300,000 active; C. albicans CaCi-2 (fluconazole-resistant clinical isolate) + fluconazole, 48 h;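 active means growth inhibition above about 58% in most replicates, limit read from the data, passing the limit was not always enough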;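 further: all wells also contain fluconazole at 8 µg/ml as a sub-toxic cotreatment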
Of the large screens only hits and unclear results are named; the others gave an inactive call.

Cc1cc(C(=O)NC2CC(C)(C)Cc3c2cnn3-c2ccccc2)n(C)n1 (stereo unspecified)	none
COc1cc(N/N=C(\C)c2ccc(O)c(C)c2)nc(-c2ccccc2)n1	none
COc1ccc(Cl)cc1S(=O)(=O)Nc1ccc2c(c1)n(C)c(=O)n2C	none
COc1ccc(/C=C/C(=O)NC(=S)NNC(=O)[C@H]2C[C@@H]2c2ccccc2)cc1OC	SKKanGAS inh 63 (no result: Calb FLC)
C=C(C)c1cccc(C(C)(C)NC(=O)Nc2cccnc2)c1	none
COc1cc2c(cc1OC)-c1cc(NC3CCCCCC3)nc(=O)n1CC2	Platelet DG rel 82
CC(C)=CCOc1ccc([C@@H]2COc3c(ccc4c3C=CC(C)(C)O4)C2)c(O)c1	SKKanGAS inh 100
Cc1ccn2c(Nc3ccc4c(c3)OCO4)c(-c3ccccn3)nc2c1	SKKanGAS inh 97
COc1cc2c(cc1OC)-c1cc(N3CCCc4ccccc43)nc(=O)n1CC2	none
Clc1ccccc1C(c1ccccc1)(c1ccccc1)n1ccnc1	SKKanGAS inh 50 (no result: Calb FLC)
CC(C)c1ccc(C2=C(O)c3ccccc3C(=O)C2=O)cc1	Calb FLC 99
COc1ccc2oc(C(=O)Nc3nc(-c4ccccn4)cs3)c(C)c2c1	SKKanGAS inh 84
Cc1ccc(CNC(=O)c2ccc3c(=O)[nH]c4c(C(=O)NCC5CCCO5)sc(=S)n4c3c2)cc1 (stereo unspecified)	SKKanGAS inh 55.8
COc1ccc(C(=O)C(CN2CCCC2)c2ccccc2)cc1 (stereo unspecified)	Calb FLC 80
COc1ccc(NC(=O)CSc2nnc(C)s2)cc1S(=O)(=O)N1CCOCC1	none (no result: SKKanGAS inh, PolyA inhibitor, Platelet DG rel, Calb FLC)
O=c1c2c([N+](=O)[O-])cc([N+](=O)[O-])cc2sn1Cc1ccccc1	SKKanGAS inh 85
CCC(NC(=S)NCc1ccc(F)cc1)c1ccccc1 (stereo unspecified)	none
O=C(O)CN1C(=O)/C(=C\c2cc(Br)ccc2OCc2ccc(Cl)cc2Cl)SC1=S	SKKanGAS inh 105
C/C(=N\Nc1nc2ccc(Cl)cc2o1)c1ccccc1	SKKanGAS inh 68
CCCc1ccc(S(=O)(=O)N/N=C\c2ccc3c(c2)OCO3)cc1	none
CCOc1cc(/C=N/NC(=O)C(=O)N/N=C/c2ccc(O)c(OCC)c2)ccc1O	none
CCCCCOc1ccc(/C=C/c2c([N+](=O)[O-])c(=O)n(C)c(=O)n2C)cc1	SKKanGAS inh 60
CC1(c2ccccc2)NC(=O)N(CC(=O)N2CCN(S(=O)(=O)c3ccccc3[N+](=O)[O-])CC2)C1=O (stereo unspecified)	Platelet DG rel 57
O=C(Nc1nc2ccccc2[nH]1)c1ccc(OC(F)F)cc1	none (no result: SKKanGAS inh)
O=C(Nc1nc2ccc(SC(F)F)cc2s1)c1ccc(NS(=O)(=O)c2ccc(F)c(F)c2)cc1	SKKanGAS inh 114, Calb FLC inconclusive
CCCCCCCCC/C(=N\O)c1ccccn1	SKKanGAS inh 97, Calb FLC inconclusive (no result: Platelet DG rel)
CCOc1cc(/C=N/NC(=O)N/N=C/c2ccc(O)c(OCC)c2)ccc1O	Platelet DG rel 58
O=C1C=C(c2ccc(Cl)c(C(F)(F)F)c2)C[C@@H](c2ccc(Cl)cc2)C1	none (no result: SKKanGAS inh, PolyA inhibitor, Platelet DG rel, Calb FLC)
CC(=O)Nc1nc(C)c(Oc2ccc(C)cc2)c(=O)[nH]1	none
CC(C)=CCc1cc2c(=O)c3c(O)c4c(cc3oc2c(O)c1O)OC(C)C4(C)C (stereo unspecified)	SKKanGAS inh 103, Calb FLC 95
O=Cc1ccc(O)c2ncccc12	Calb FLC 94 (no result: CR mimetic SO)
N#Cc1c(N2CCCC2)ccc(Br)c1Cl	none
O=C(CCc1nnc2ccc(NCc3ccco3)nn12)N1CCN(c2ccccc2)CC1	none
O=C(NNc1ccccc1Br)C(O)(c1cccc(C(F)(F)F)c1)c1cccc(C(F)(F)F)c1	SKKanGAS inh 101
C/C(=N\Nc1cc(-c2ccccc2)nc(-c2ccccc2)n1)c1ccc(O)c(C)c1	SKKanGAS inh 98
COc1cc(/C=N/NS(=O)(=O)c2ccc(C)cc2)ccc1OCc1cccc(C(=O)O)c1	none
COc1ccc(/C=N/NC(=O)/C(=C/c2ccccc2)CCO)cc1	none
CCCCOP(=O)(c1ccc(N(C)C)cc1)C(O)c1ccc(OC)cc1 (stereo unspecified)	none
COc1ccc(-c2nn(-c3ccccc3)cc2/C=C2/SC(=S)N(CCC(=O)O)C2=O)cc1	SKKanGAS inh 83
COc1ccc(C)cc1NC(=O)Cn1c(=O)oc2ccccc21	none
COc1cccc(C(=O)N2CCC(C(=O)NCc3ccc(C)cc3)CC2)c1	none
O=C(Cc1c(F)cccc1Cl)Nc1cc(S(=O)(=O)N2CCOCC2)ccc1N1CCCC1	none (no result: SKKanGAS inh, PolyA inhibitor, Platelet DG rel, Calb FLC)
Cc1cc(C)c(S(=O)(=O)N2CCN(C(=O)C3COc4ccccc4O3)CC2)c(C)c1 (stereo unspecified)	none (no result: SKKanGAS inh, PolyA inhibitor, Platelet DG rel, Calb FLC)
CCCCCCCN1C(Nc2ccccc2)=NC[C@@H]1Cc1ccccc1	Calb FLC 84
COc1cc2c(cc1OC)-c1cc(Nc3ccccc3Br)nc(=O)n1CC2	Platelet DG rel 94
Oc1ccccc1N=Nc1ccccc1O	SKKanGAS inh 58.9, Calb FLC 93.8 (no result: CR mimetic SO)
COc1cc(/C=N/Nc2nncn2/N=C/c2ccc(O)c(OC)c2)ccc1O	Platelet DG rel 56
O=C(Nc1cccc(C(F)(F)F)c1)C12CC3CC(CC(C3)C1)C2	none
Cc1nc(SCc2ccc(Cl)c(Cl)c2)ncc1C(=O)O	Calb FLC 90
Cc1ccc(C(=O)NC(=S)NNC(=O)c2ccc([N+](=O)[O-])cc2)cc1	SKKanGAS inh 79.5
COc1cc(N/N=C/c2ccccc2O)ncn1	none
CCCCCn1c(CN2CCN(c3cc(Cl)ccc3C)CC2)nc2c1c(=O)[nH]c(=O)n2C	SKKanGAS inh 86
O=C1CC(NS(=O)(=O)c2cc(F)ccc2F)CN1c1cccc(F)c1 (stereo unspecified)	PolyA inhibitor inconclusive
CCOC(=O)c1c(C)oc2c1c(C(c1ccccc1)N1CCOCC1)c(O)c1ccccc12 (stereo unspecified)	SKKanGAS inh 67
CCOc1cc(/C=N/Nc2ccc(C(=O)O)cc2)ccc1OC(=O)c1ccccc1C	SKKanGAS inh 75
COc1ccc2oc(C(=O)NC(C)c3ccccn3)c(C)c2c1 (stereo unspecified)	none (no result: SKKanGAS inh, PolyA inhibitor, Platelet DG rel, Calb FLC)
CCn1c2ccccc2c2cc(CNCc3ccc(OC)cc3OC)ccc21	Calb FLC inconclusive
COc1ccccc1/C=C1\S/C(=N/NC(=O)c2cccc(Br)c2)NC1=O	SKKanGAS inh 81, Calb FLC inconclusive
CN(CC#CC(O)(c1ccccc1)c1ccccc1)C(C)(C)C	CR mimetic SO 65 (no result: Platelet DG rel)
O=C(c1ccccc1Cl)N1CCSCC1	none
CC(=O)c1ccc(N2CCN(C(=O)Cn3cnc(S(=O)(=O)N4CCCCC4)c3)CC2)cc1	none

Screens as filed in PubChem.
